The source of these data is PubChem BioAssay AID504648 (National Center for Advancing Translational Sciences (NCATS), 2011).

Among all 390,000 compounds or so, about 610 (0.16%) were called active. A call without a number means that no potency is given here. About 4% were inconclusive and are not listed. The call rests on the fitted dose curve; in most records, active means well fitted inhibition curve with a large enough effect; inconclusive means small, poorly fitted or top-dose-only effect, or effect the other way, or another doubt; inactive means no such curve, though single readings can be large or run the other way. Only a selection was taken, and actives are over-represented in it overall.
Potency means the concentration at half of the fitted maximal effect.

The experiment can be described thus: Nrf2 qHTS screen for inhibitors: counterscreen for cytotoxicity. The note with it: A549 ARE-Fluc cells, CellTiter-Fluor viability, 18-24 h; series mostly up to 46 µM. A digest of the protocol: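 A549 ARE_Fluc cells in 5% FBS OPTI-MEM were exposed to compounds in concentration-response for 18-24 h at 37 deg C. Viability was read by CellTiter-Fluor fluorescence (Ex 405/Em 525) after 30 min, before the luciferase read.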
As to `Cc1cc(Nc2cc(N3CCN(C)CC3)nc(Sc3ccc(NC(=O)C4CC4)cc3)n2)n[nH]1`, the Potency entry was “inactive”.
Under `COc1ccc(Br)cc1C1C2C=CCC(C)C2C(=O)N1Cc1ccccc1` (stereo not given) stands “inactive”; under `CCN1C(=O)c2ccccc2Sc2ccc(NC(=O)Cc3ccc(OC)cc3)cc21`, “inactive”; under `O=C1c2ccccc2C(=O)N1c1ccc(S(=O)(=O)N2CCOCC2)c2ccccc12`, “inactive”.
Turning to `Cc1ccc(S(=O)(=O)Nc2ccccc2CNc2c(C)n(C)n(-c3ccccc3)c2=O)cc1`, the Potency result is “inactive”.
For `CCCn1c2ccccc2c2cnn(CC(=O)N3CCCC(C(=O)OCC)C3)c(=O)c21` (stereo not given), the Potency entry is “inactive”.
Under `COc1ccccc1NC(=O)CSC1=Nc2ccccc2C2=NC(CC(=O)NCc3cccs3)C(=O)N12` (stereo not given) stands “inactive”; under `COc1ccc(C(=O)N(Cc2ccccc2)Cc2ccc(OC)c(COc3ccc(NC(C)=O)cc3)c2)c(O)c1`, “inactive”; under `CCc1ccccc1NC(=O)N1CCN(C(=O)c2nsc3ccccc23)CC1`, “inactive”.
Regarding `Cc1cc2c(s1)c1cnn(Cc3c(F)cccc3Cl)c(=O)c1n2C`, the Potency entry was “inactive”.
Under `NS(=O)(=O)c1ccc2nc(NC(=O)COc3ccccc3)sc2c1` stands “inactive”; under `CC(=NNC(=S)N1CCCCCC1)c1ccccn1`, 20.6 µM (active); under `Oc1ccc(Cl)cc1C1C=C(c2ccc3c(c2)OCO3)NC(c2c(F)cccc2Cl)N1` (stereo not given), “inactive”.
Under `Cc1ccc(Cn2ncc3c4sc(C)cc4n(C)c3c2=O)c(C)c1` stands “inactive”; under `CCN(CC)c1nc(C#N)nc(OC)n1`, “inactive”; under `C=CCNC(=O)c1ccc2nc(-c3ccco3)c(-c3ccco3)nc2c1`, “inactive”.
As for `Cc1cc2nc(NC(=O)c3ccc(S(=O)(=O)N4CCOCC4)cc3)sc2cc1C`, the entry is “inactive”; as for `COc1ccc(C2Nc3ccccc3C(=O)N2Cc2ccc(Cl)cc2)cc1COc1ccc(NC(C)=O)cc1` (stereo not given), “inactive”.
In the case of `COc1ccc(-c2nc(S(=O)(=O)c3ccccc3)c(N3CCCCC3)o2)cc1`, the Potency entry was “inactive”.
Under `CCCN(CCC)C(=O)C1CCCN(c2ncnc3c2nc2n3CCCCC2)C1` (stereo not given) stands “inactive”; under `COc1cc(F)c(S(=O)(=O)N2CCCN(S(=O)(=O)c3ccc(N)cc3)CC2)c(F)c1`, “inactive”.
Under `O=[N+]([O-])c1ccc(S(=O)(=O)N2CCN(c3nc(-c4ccccc4)nc4ccccc34)CC2)cc1` stands “inactive”.
As for `CCOC(=O)c1c(C)[nH]c(C)c1S(=O)(=O)N(C)CC(=O)N1CCN(c2ccccc2)CC1`, the entry is “inactive”.
For the molecule `Cc1oc2c(c1C(=O)N1CCOCC1)C(=O)c1ccccc1C2=O`, the Potency is 16.4 µM (active).
As for `COc1ccc(CN2CCC(=O)c3ccccc3S2(=O)=O)cc1`, the entry is “inactive”; as for `COC(=O)c1ccc(OC)c(Cn2c(=O)n(Cc3ccccc3)c(=O)c3c2c2cc(OC)ccc2n3C)c1`, “inactive”; as for `Cc1ccc(F)c(NC(=O)CCOc2ccccc2C)c1`, “inactive”.
As for `O=C1C2C(c3ccccc3)CC=CC2C(c2ccoc2)N1Cc1ccccc1` (stereo not given), the entry is “inactive”.
As for `OCCNc1ncnc2oc(-c3ccco3)c(-c3ccco3)c12`, the entry is “inactive”.
`CN=C1C=C/C(=N/N=c2\ccn(O)cc2C)C=C1C`: the Potency was 16.4 µM (active).
Under `O=C1NS(=O)(=O)c2ccccc21` stands “inactive”; under `CNC(=O)CN1C(=O)c2cccnc2Sc2ccccc21`, “inactive”; under `O=C(Nc1nnc(S(=O)(=O)N2CCCc3ccccc32)s1)c1cccc(F)c1`, “inactive”.
Under `CC(C)c1ccc(/C=C/C(=O)NCCCN2CCOCC2)cc1` stands “inactive”; under `CC(/C=C/c1ccco1)=N/NC(=O)C1COc2ccccc2O1` (stereo not given), “inactive”; under `CC(C)c1ccc(NC(=O)Cn2c3ncccc3c(=O)n2-c2ccccc2)cc1`, “inactive”.
As for `O=C(Nc1cccc(S(=O)(=O)Nc2ccc(Cl)cc2)c1)c1ccc2c(c1)OCCO2`, the figure is 16.4 µM (active).
As to `CC[n+]1cc(C)ccc1/C=C/c1ccc(N(C)C)cc1`, the Potency is 9.2 µM (active).
Turning to `Cc1ccccc1OCCSc1nc2ccc(NC(=O)c3ccco3)cc2s1`, the Potency result was “inactive”.
As for `N#CN1CCC(NS(=O)(=O)c2cccc(F)c2)C1` (stereo not given), the entry is “inactive”.
Regarding `COc1cccc(NC(=O)Nc2ccc3c(c2)N(C)C(=O)c2ccccc2S3)c1`, the Potency entry is “inactive”.
Consider `Cc1c(C)n(Cc2ccc(Cl)cc2)c2ccc(C(=O)NCCc3ccc(S(N)(=O)=O)cc3)cc12`, for which the Potency entry was “inactive”.
With `COc1ccc(-c2ccc3ncnc(NCc4cccs4)c3c2)cc1OC`, the Potency result was “inactive”.
As for `CCN(CC)CCC(c1ccc2c(c1)OCO2)c1c(OC)cc(OC)c2c(-c3ccccc3)cc(=O)oc12` (stereo not given), the entry is “inactive”; as for `COc1ccc(C2Nc3ccccc3C(=O)N2Cc2ccco2)cc1COc1cccc(NC(C)=O)c1` (stereo not given), “inactive”.
Under `CNC(=O)[C@]1(C(F)(F)F)C[C@H](CCc2ccccc2)CCCO1` stands “inactive”; under `O=C(c1ccc2c(=O)n(Cc3ccco3)c(=S)[nH]c2c1)N1CCCC1`, “inactive”; under `COc1ccc(C2=NC(c3ccncc3)=Nc3ccc(Br)cc3N2)cc1`, “inactive”.
Turning to `CCOC(=O)c1c(SCC(=O)Nc2cccc(C)c2C)nc(=O)[nH]c1C`, the Potency entry is “inactive”.
Under `CC1CCCCN1CC(=O)N1CCCc2c1c(=O)oc1ccc(OCc3ccccc3)cc21` (stereo not given) stands “inactive”.
As for `COc1cccc(C(=O)NC2CCN(C#N)CC2)c1`, the entry is “inactive”; as for `Cc1cccc(C)c1-n1c(C)cc(/C=C2\C(=O)NN(c3ccccc3)C2=O)c1C`, 20.6 µM (active); as for `COc1cccc(C2CC(c3ccccc3)=NN2S(=O)(=O)c2ccccc2)c1OC` (stereo not given), “inactive”.
As for `Cc1ccc(NS(=O)(=O)c2ccc(C(=O)NCCCN3CCOCC3)cc2)cc1`, the entry is “inactive”.
Take `Cc1cc(Nc2cccc(C(F)(F)F)c2)nc2ccc(NC(=O)c3ccc(=O)[nH]c3)cc12`: the Potency entry was “inactive”.
As for `Cc1c(N=Nc2ccc(N(C)C)cc2)c(=O)n(-c2ccccc2)n1C`, the figure is 18.4 µM (active); as for `CCc1ccc(NC(=O)N2CCN(C(=O)c3nsc4ccccc34)CC2)cc1`, “inactive”; as for `Cc1ccc(Nc2c(-c3ccc(N(C)C)cc3)nc3nc[nH]n23)cc1`, “inactive”.
Under `COc1cccc(OC2=NS(=O)(=O)c3ccccc32)c1` stands “inactive”; under `Cc1ccc(NC(=O)C(Cc2ccccc2)NS(=O)(=O)c2ccc3c(c2)oc(=O)n3C)cc1C` (stereo not given), “inactive”; under `Cc1ccc(-c2nc(=N)sn2Cc2ccccc2)cc1`, “inactive”.
With `COc1cccc(C2c3c(ncn(-c4cccc(Br)c4)c3=N)Oc3ccc4ccccc4c32)c1` (stereo not given), the Potency entry was “inactive”.
Regarding `Cc1cc2c(s1)c1cnn(Cc3cc(F)c(Cl)cc3Cl)c(=O)c1n2C`, the Potency result is “inactive”.
As for `CCOc1ccc(Br)cc1CSC(=N)N`, the figure is 20.6 µM (active).
Under `COc1ccc2c(Sc3ccc(C)cc3)c(C(=O)NC(C)c3ccccc3)[nH]c2c1` (stereo not given) stands “inactive”.
As for `Cc1ccc(-c2nnc3ccc(SCC(N)=O)nn23)cc1`, the entry is “inactive”.
`CC1CC(=NNC(=O)C2COc3ccccc3O2)CC(C)(C)C1` (stereo not given): the Potency entry was “inactive”.
Under `Cc1nc(N2CCOCC2)c2c(C(=O)NCc3cccc(Cl)c3)c(C)oc2n1` stands “inactive”.
As for `COc1cc(OC)c2ccc(=O)oc2c1C(CCN1CCN(c2ccccc2)CC1)c1ccc2c(c1)OCO2` (stereo not given), the figure is 23.1 µM (active).
As for `O=C(CNC(=O)c1ccccc1)OC(C(=O)Nc1cc([N+](=O)[O-])ccc1F)c1ccccc1` (stereo not given), the entry is “inactive”; as for `O=[S+]([O-])(c1ccc(OC(F)(F)F)cc1)N1CCN([S+](=O)([O-])c2ccc3c(c2)OCCO3)CC1`, “inactive”.
`Cc1ccc(CNc2ncnc3cc(-c4ccc5c(c4)OCO5)ccc23)o1`: the Potency entry is “inactive”.
As for `CCOc1ccc(N=Cc2c(O)n(-c3cccc(C)n3)c(=O)c3ccccc23)cc1`, the figure is 18.4 µM (active).
Under `Cc1c(C=O)n(C)n(-c2ccccc2)c1=O` stands “inactive”; under `N#Cc1nc(NCc2ccc(Cl)c(Cl)c2)c2ncn(CCCO)c2n1`, “inactive”; under `COc1ccc2c(CNCCc3ccccc3C)c(C(=O)O)n(Cc3ccccc3C)c2c1`, “inactive”.
Turning to `O=C(CCC1N=C2c3ccccc3N=C(SCc3ccccc3F)N2C1=O)NCCc1ccccc1` (stereo not given), the Potency result was “inactive”.
Under `Cc1ccc(C(=O)NC2CCN(C#N)CC2)cc1` stands “inactive”; under `C=CC(=O)Nc1ccc(Nc2ccnc(Nc3ccc(N4CCN(C)CC4)cc3)n2)cc1`, 9.2 µM (active); under `O=C1CCc2cc(S(=O)(=O)Nc3cccc(Oc4ccccc4)c3)ccc2N1`, “inactive”.
Take `CCN(CC)/[N+]([O-])=N/Oc1cc(O/[N+]([O-])=N/N2CCCC2CO)c([N+](=O)[O-])cc1[N+](=O)[O-]` (stereo not given): the Potency result was “inactive”.
Under `COc1ccc(C2CC(O)(c3ccccc3)Oc3cc(C)cc(C)c32)cc1` (stereo not given) stands “inactive”; under `CCn1cc(/C=C2/SC(=S)NC2=O)c(C)n1`, 18.4 µM (active); under `Cc1ccc(CNS(=O)(=O)c2ccc(C(=O)N(C)C)s2)cc1`, “inactive”.
Under `COc1cc(Cl)c(C)cc1NC(=O)CCc1nc2cccnc2n1Cc1cccs1` stands “inactive”.
Under `COc1cc(/C=N/NC(=O)Nc2ccccc2)ccc1OCCOc1ccccc1C` stands 5.8 µM (active); under `CCOc1ccc(NC(=O)C(CC(C)C)N2Cc3ccccc3C2=O)cc1` (stereo not given), “inactive”.
With `Cc1onc(-c2ccc(F)cc2F)c1C(=O)Nc1cccc(C(F)(F)F)c1`, the Potency entry was “inactive”.
Under `CCN1CCN(CCCNC(=O)c2ccc3c(c2)sc2nc(-c4ccc(OC)cc4)cn23)CC1` stands “inactive”.
On to `COCC(C)NCc1cc(Br)ccc1OC` (stereo not given), for which the Potency result was “inactive”.
As to `COc1ccccc1C(=O)OCc1cc(=O)n2nc(-c3cccs3)sc2n1`, the Potency entry was “inactive”.
Under `O=C1CCCC2=C1[C@@]1(CCC(c3ccccc3)C1)N=C(Nc1nc3ccccc3o1)N2` (stereo not given in full) stands “inactive”.
As to `CCOc1ccc(CNCc2c(C(=O)O)c(C)n(Cc3cccc(OC)c3)c2C)cc1OC`, the Potency entry was “inactive”.
Under `Cc1ccc(CNC(=O)C2(C(F)(F)F)C/C(=C\CCO)CCCO2)o1` (stereo not given) stands “inactive”; under `O=[S+]([O-])(c1ccc2c(c1)OCCO2)N1CCN([S+](=O)([O-])c2c(Cl)cc(Cl)cc2Br)CC1`, “inactive”.
